# Sampled rows, rich in hits. Any-hit rate of the full collection: about 3%.
# GALK inh = qHTS Assay for Inhibitors of Human Galactokinase (GALK). Purified GALK, Kinase-Glo residual ATP luminescence. P51570. 0.007% of 270,000 active. Potency, µM (titrated, usually from 57.5 µM), inactives show at the top dose activity change, negative = inhibition, most hits filed as inhibitors; also: % is scaled to controls: 0 for no effect and ±100 for the full control effect
#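 The enzyme phosphorylates galactose (100 uM) using ATP (35 uM); inhibition is detected as higher residual ATP, quantified by bioluminescence after 1 h reaction at room temperature, pH 8.0.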
# Nrf2 ARE act = qHTS of Nrf2 Activators. AREc32 ARE-luciferase reporter (MCF7-derived line), luminescence, 24 h. Potency, µM (highest dose often 46.1 µM), for the others: top-dose activation, hits mostly activators. 0.31% of 410,000 active. AID 624171, 2012; also: % of control where 0% means no effect; nearly all actives have a fitted effect of over 65% in size
#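 Each well held 1000 AREc32 cells, which were incubated with compound for 24 hr at 37 deg C after overnight attachment, and ARE reporter activity was quantified by firefly luciferase luminescence.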
# rTrxR1 inhibitor = qHTS Assay for Inhibitors of Mammalian Selenoprotein Thioredoxin Reductase 1 (TrxR1): qHTS | Thioredoxin reductase 1, cytoplasmic (Rattus norvegicus), O89049 | recombinant rTrxR1, NADPH fluorescence consumption, selenite substrate | Potency, µM (titrated, usually from 114 µM), for the others: top-dose activity change, negative = inhibition, actives largely listed as inhibitors | 1% of 390,000 active | AID 588453, 2011; also: % is scaled to controls: 0 for no effect and ±100 for the full control effect; nearly all actives have a fitted effect of over 65% in size
# Target sequence (O89049 whole entry, looked up): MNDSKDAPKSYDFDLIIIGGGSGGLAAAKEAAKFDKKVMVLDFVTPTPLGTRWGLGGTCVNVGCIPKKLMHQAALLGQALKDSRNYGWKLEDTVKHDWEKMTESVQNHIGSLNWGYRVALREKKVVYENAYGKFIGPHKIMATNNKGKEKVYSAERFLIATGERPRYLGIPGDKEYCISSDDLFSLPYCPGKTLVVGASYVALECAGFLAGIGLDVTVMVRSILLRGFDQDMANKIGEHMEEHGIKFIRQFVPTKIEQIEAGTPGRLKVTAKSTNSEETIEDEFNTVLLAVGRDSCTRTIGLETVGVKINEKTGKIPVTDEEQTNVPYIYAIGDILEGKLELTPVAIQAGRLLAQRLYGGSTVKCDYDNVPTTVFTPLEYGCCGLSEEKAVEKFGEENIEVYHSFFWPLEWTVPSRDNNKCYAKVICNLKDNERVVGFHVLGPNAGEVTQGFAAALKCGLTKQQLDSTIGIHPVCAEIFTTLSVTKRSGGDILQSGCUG
#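 Rat TrxR1 (90 nM in the dispensed reagent) was pre-reduced with 400 uM NADPH for 5 min at room temperature, then incubated with compound for 15 min. After 400 uM selenite was added, NADPH fluorescence (Ex 340/Em 450 nm) was followed for 8 min.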
# Nrf2 block = Nrf2 qHTS screen for inhibitors | A549 ARE-Fluc reporter, luciferase luminescence, 18-24 h | Potency, µM (highest dose often 46 µM), for inactives: top-dose activity change, negative = inhibition, hits mostly inhibitors | 2.1% of 360,000 active; also: % is scaled to controls: 0 for no effect and ±100 for the full control effect; nearly all actives have a fitted effect of over 60% in size
#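 Nrf2 activity is the BugLite luminescence, read 15 min after reagent at room temperature, following CellTiter-Fluor cytotoxicity readout (30 min, 37C). Compound titrations were applied for 18-24 h to 5000 A549 ARE_Fluc cells/well in 5% FBS OPTI-MEM.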
# TrxR1 substrate = qHTS Assay for Substrates of Mammalian Selenoprotein Thioredoxin Reductase 1 (TrxR1): qHTS; purified TrxR1 substrate turnover, NADPH consumption readout; Potency, µM (doses to about 114 µM), inactives show at the top dose activity change, negative = substrate turnover; 0.01% of 390,000 active; also: % is scaled to controls: 0 for no effect and ±100 for the full control effect; nearly all actives have a fitted effect of over 50% in size
#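 Rat TrxR1, dispensed at 90 nM, was prereduced with 400 uM NADPH (final) for 5 min at ~22 deg C, then incubated with compound 15 min before 400 uM selenite. A first-read NADPH fluorescence drop versus no-compound background flagged substrates.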
# A549 viability = Nrf2 qHTS screen for inhibitors: counterscreen for cytotoxicity; 0.16% of 390,000 active; Potency, µM (highest dose often 46 µM), for the others: top-dose activity change, negative = cytotoxicity, actives largely listed as inhibitors; A549 ARE-Fluc cells, CellTiter-Fluor viability, 18-24 h; AID 504648, 2011; also: % is scaled to controls: 0 for no effect and ±100 for the full control effect
#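 A549 ARE_Fluc cells in 5% FBS OPTI-MEM were exposed to compounds in concentration-response for 18-24 h at 37 deg C. Viability was read by CellTiter-Fluor fluorescence (Ex 405/Em 525) after 30 min, before the luciferase read.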
# * marks the source's active call; other numbers are inactive results; ? = inconclusive; · = no result shown; [ ] = remark or other dose. Calls follow the shape of the dose curve; as a rule, active = well fitted curve in the direction sought with a large enough effect; inconclusive = small, poorly fitted or top-dose-only effect, or another doubt; inactive = no such curve, though single readings can be large; an effect the other way counts as inactive or inconclusive. Potency is read from the fitted curve at half-maximal effect.
SMILES,GALK inh,Nrf2 ARE act,rTrxR1 inhibitor,Nrf2 block,TrxR1 substrate,A549 viability
NCCCNc1ncnc2ccc(-c3ccc4c(c3)OCO4)cc12,·,·,·,0%,·,-8%
Clc1ccc(-c2noc(CSc3nnc(Cc4cccs4)n3-c3ccccc3)n2)cc1,0%,0%,39%,16µM*,8%,-8%
CCOCCOC(=O)c1[nH]c2c(c1C)C(=O)CC(c1ccccc1)C2 (stereo not given),4%,1%,15%,?,4%,-13%
CC(C)C[C@@H](COCc1ccc(Cl)cc1)N1CCN(C(=O)c2ccc(C(F)(F)F)cc2)CCC1=O,·,-1%,·,·,·,·
O=[N+]([O-])c1ccc(Sc2ccc(Cl)c(Cl)c2)nc1,-1%,1%,-17%,2%,-10%,1%
CCN(CC)CCCNC(=O)CSc1nc2nc(C)c(Cc3ccccc3C)c(C)n2n1,·,3%,14%,6%[9.27 µM],5%,-7%
O=C(Nc1ccc(S(=O)(=O)N2CCCCC2)cc1)C1CC(=O)N(c2ccc(Cl)cc2)C1 (stereo not given),-2%,1%,7%[57.1 µM],23µM*,4%[57.1 µM],?
Cc1ccsc1CN(C(=O)COc1cccc(C)c1C)C1CCS(=O)(=O)C1 (stereo not given),·,6%,4%,-16%,-9%,0%
Cc1ccc(Sc2ccc([N+](=O)[O-])cc2[N+](=O)[O-])nc1,2%,16µM*,-39%,2%,-3%[57.1 µM],-12%
O=C(CCCCCCCC(=O)NNC(=O)Nc1ccccc1)NNC(=O)Nc1ccccc1,0%,5%,21%[57.1 µM],0%,12%[57.1 µM],-12%
COc1ccc(-c2noc(CCC(=O)NCCc3cccc(C)c3)n2)cc1,-1%,-1%,19%,23µM*,7%,-9%
COc1ccc(C(=O)Nc2ccc(S(=O)(=O)N(C)c3ccccc3)cc2)cc1,·,5%,13%,21µM*,1%,-5%
Fc1ccccc1/C=C1\CCCC2=C1NC(=S)NC2c1ccccc1F (stereo not given),7%,3%,-28%,8.2µM*,5%[57.1 µM],-13%
CC(=O)c1cccc(OCc2cc(C(=O)N(C)Cc3ccc(C)o3)no2)c1,3%,5%,3.5µM*,10%,-3%,-3%
Nc1ncc(-c2cccc(-c3nn4c(=O)cc(N5CCNCC5)nc4s3)c2)cn1,·,·,·,3%,·,-5%
O=C(Nc1cccc(C(F)(F)F)c1)c1cc(-c2ccc(Cl)cc2)on1,·,1%,23%,-22%,-3%,2%
COc1ccc(-c2c([C@H]3[C@H]4C=CC[C@@H](C)[C@@H]4C(=O)N3Cc3ccccc3)ccc3ccccc23)cc1OC,1%,7%,8%,18µM*,-2%,?
Nc1cc(-c2ccccc2)nn1S(=O)(=O)c1ccc(F)cc1,2%,0%,14%,18µM*,-1%,-2%
CCOC(=O)c1ccc(N2C(=O)c3[nH]nc(-c4ccccc4)c3C2c2cccs2)cc1 (stereo not given),·,-3%,25%,?,-3%,?
CNc1ccc(Br)cc(C(=O)/C=C/c2cc(OC)ccc2OC)c1=O,-3%,14µM*,35µM*,?,6%,?
CCCCCCN(C(=O)CCl)c1ccccc1,4%,?,18µM*,0%,-3%,4%
O=C(c1ccc(Cl)cc1)C1CCN(C(=O)NC2CCCCC2)CC1,1%,0%,18%,18µM*,8%,-9%
CCN(c1ccccc1)S(=O)(=O)c1cc(C(=O)OCC(=O)c2c(N)n(C)c(=O)n(C)c2=O)ccc1C,·,3%,?,18µM*,-9%,?
Cc1csc2c(N3CCN(C(=S)Nc4ccc(C(F)(F)F)cc4)CC3)ncnc12,·,9%,19%,?,-8%,5%
CC(C)(C)OC(=O)N1CCC(c2c(C(=O)NCCN3CCC(Cc4ccccc4)CC3)cnn2-c2cccc(Cl)c2)CC1,·,8%,12%,?,-6%,?
SMILES,GALK inh,Nrf2 ARE act,rTrxR1 inhibitor,Nrf2 block,TrxR1 substrate,A549 viability
O=C(c1ccc2c(c1)N(Cc1c(F)cccc1Cl)C(=O)c1ccccc1S2)N1CCCC1,·,4%,25%,10µM*,-2%,?
COc1ccc(CCC(=O)Nc2ccc(Cl)c(S(=O)(=O)N3CCCC3)c2)cc1,-2%,0%,32%,18µM*,5%,-2%
Cc1ccc(S(=O)(=O)n2cnc3cc([N+](=O)[O-])ccc32)cc1C,-5%,0%,-16%,-13%,-13%,-2%
CCc1ccccc1NC(=O)CSc1nnc(-c2nonc2NC(C)=O)n1C,·,1%,13%,9%,4%,0%
COc1ccc(-c2noc(CSc3nnc(Cc4ccccc4)n3-c3cccc(C)c3)n2)cc1OC,-1%,4%,22%,?,5%,-8%
COc1ccccc1CNC(=O)CSc1nnc(C)c2c(C)n(-c3ccccc3)nc12,·,-1%,20%,?,-4%,0%
CCCCCn1c(=O)[nH]c2cc(C(=O)NCc3ccc(OC)cc3)ccc2c1=O,·,0%,12%,0%[9.27 µM],8%,-18%
Cc1ccc2[nH]c(=O)c(CN(CCCO)Cc3nnnn3Cc3ccccc3)cc2c1,·,·,20µM*,-28%,5%,2%
COC(=O)c1sc(-c2ccc(Cl)cc2)cc1NC(=O)/C=C/C(=O)O,-4%,8.9µM*,2%,?,-4%,-15%
C(C#CCCCCCCCCC[n+]1ccccc1)#CCCCCCCCCC[n+]1ccccc1,11%,-2%,56µM*,12µM*,0%,?
Cc1cccc(Nc2cc(C)nc3ccccc23)c1,0%,10%,2%,?,-3%,?
c1ccc(C2=Nn3c(nnc3-c3cccs3)SC2)cc1,1%,?,19%[57.1 µM],-9%,6%[57.1 µM],-1%
Cc1cc(C(=O)OCC(=O)NC(C)c2ccccc2)c(C)o1 (stereo not given),8%,0%,7%,6%,-2%,7%
Cc1ccc(N2C(=O)CC(Sc3ncn[nH]3)C2=O)cc1C (stereo not given),-2%,1%,?,-9%,8%,-11%
COc1ccc(S(=O)(=O)Cc2ccc(C(=O)N3CCc4ccccc4C3)o2)cc1,2%,3%,50µM*,?,6%,0%
CCOC(=O)c1cccc(NC(=O)/C=C/c2cccc([N+](=O)[O-])c2)c1,2%,1%,15%,·,10%,-2%
COc1cc(CCNC2=CC(=O)c3ncccc3C2=O)ccc1O,·,-3%,-6%[11.4 µM],13µM*,7%[57.1 µM],16µM*
CCC(C)Cn1cnc2c(Sc3c([N+](=O)[O-])ncn3C)nc(N)nc21 (stereo not given),·,?,2.8µM*,?,1%,-10%
Cc1ccccc1CNc1ncnc2cc(Cl)ccc12,-3%,20%,9%[57.1 µM],?,13%[57.1 µM],-1%
